Data on 31 compounds can be found in ChEMBL document CHEMBL1961873, “Compounds: GSK PKIS; Assays: Nanosyn kinase panel” (2012).

Values joined by “and” are separate entries in the source; they are usually repeats but may differ in a detail not shown here. Equal values may be shown once.

Ribosomal protein S6 kinase alpha-1 (Homo sapiens), sequence (Q15418 whole entry): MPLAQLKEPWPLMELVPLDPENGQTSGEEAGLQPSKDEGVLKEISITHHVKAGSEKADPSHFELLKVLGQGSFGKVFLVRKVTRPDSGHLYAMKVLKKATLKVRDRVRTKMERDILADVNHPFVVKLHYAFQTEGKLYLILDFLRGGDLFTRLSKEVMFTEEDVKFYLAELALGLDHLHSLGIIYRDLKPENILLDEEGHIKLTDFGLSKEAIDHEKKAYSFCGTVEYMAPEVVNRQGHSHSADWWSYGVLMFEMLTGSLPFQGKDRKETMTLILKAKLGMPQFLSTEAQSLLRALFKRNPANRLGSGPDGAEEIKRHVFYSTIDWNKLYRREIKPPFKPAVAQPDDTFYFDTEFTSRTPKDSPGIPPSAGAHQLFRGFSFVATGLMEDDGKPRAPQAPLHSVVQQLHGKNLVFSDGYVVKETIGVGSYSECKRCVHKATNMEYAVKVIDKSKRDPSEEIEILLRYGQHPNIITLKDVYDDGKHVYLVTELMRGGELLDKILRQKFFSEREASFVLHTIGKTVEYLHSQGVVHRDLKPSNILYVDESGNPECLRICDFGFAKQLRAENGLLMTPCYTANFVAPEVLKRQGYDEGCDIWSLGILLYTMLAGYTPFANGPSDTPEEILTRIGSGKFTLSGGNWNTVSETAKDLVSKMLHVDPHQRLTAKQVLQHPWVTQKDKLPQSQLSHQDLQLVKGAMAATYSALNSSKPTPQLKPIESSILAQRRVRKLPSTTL

The first test concerns the target Ribosomal protein S6 kinase alpha-1 (Homo sapiens) (UniProt Q15418). The conditions noted are these: at 0.1 µM.
As for `c1ccc(-c2n[nH]cc2-c2ccnc(-c3ccc(OCCn4ccnc4)cc3)c2)nc1`, the inhibition was found to be 0.66%.

Consider `COc1cc(N2CCN(C(C)C)CC2)ccc1Nc1nc(Nc2cccc(F)c2C(=O)O)c2cc[nH]c2n1`, for which the inhibition was found to be 4.06%.

For `CS(=O)(=O)Nc1ccc(-c2cc(-c3ccccc3)cc(C(N)=O)c2N)cc1`, the inhibition is -1.14%.

Regarding `Nc1ncnc2occ(-c3ccc(NC(=O)Nc4cc(C(F)(F)F)ccc4F)cc3)c12`, the inhibition was 9.06% and 4.67%.

For `COc1cc2c(cc1Nc1nc(Nc3cccc(F)c3C(N)=O)c3cc[nH]c3n1)N(C(=O)CN1CCN(C(C)C)CC1)CC2`, the inhibition came to 4.37%.

Take `CCS(=O)(=O)c1ccc(OC)c(Nc2ncc(-c3cccc(C(C)=O)c3)o2)c1`: the inhibition was found to be 2.43%.

`CC(C)c1ccc(-c2cc(-c3c[nH]nc3-c3ccccn3)ccn2)cc1`: the inhibition was -0.37%.

Regarding `O=C(O[C@H]1CN[C@H](C#Cc2cc3ncnc(Nc4ccc5c(ccn5Cc5cc(F)ccc5F)c4)c3s2)C1)N1CCOCC1`, the inhibition turned out to be 1.53%.

`CN(c1ccc(NC(=O)NCCN2CCOCC2)cc1)c1ccnc(Nc2ccc(CS(C)(=O)=O)cc2)n1`: the inhibition came out at 1.1%.

On to `NS(=O)(=O)c1ccc(N/N=C2\C(=O)Nc3cccc(CCc4ccncc4)c32)cc1`, for which the inhibition stood at 2.2%.

With `CNC(=O)c1cncc(/C=C/c2ccccc2C)c1`, the inhibition came out at 2.39%.

On to `CN1CCC(C(=O)Nc2n[nH]c3nc(-c4ccc(O)cc4)c(Br)cc23)CC1`, for which the inhibition is 2.66% and 0.77%.

With `COc1c(C(N)=O)cc(-c2ccc(Cl)cc2)cc1-c1ccc(S(N)(=O)=O)cc1`, the inhibition came to 1.96%.

With `CN1CCN(Cc2ccc(-c3cc4ncnc(Nc5ccc(OCc6cccc(F)c6)c(Cl)c5)c4s3)o2)CC1`, the inhibition was 0.86% and 2.44%.

On to `NC(=O)c1ccc2c(-c3ccnc(NCCCO)n3)c(-c3ccc(F)cc3)nn2c1`, for which the inhibition came out at 3.69%.

A further test shares this target. The settings on record: at 1 µM.
With `CCCNc1cccc(-n2ncc3c(N/N=C/c4ccncc4)ncnc32)c1`, the inhibition was 4.72%.

On to `COC(=O)Nc1nc2ccc(Oc3ccc(NC(=O)Nc4cc(C(F)(F)F)ccc4F)cc3)cc2s1`, for which the inhibition was determined as 2.46%.

On to `N#Cc1ccc2c(-c3ccnc(NC4CC4)n3)c(-c3ccc(F)cc3)nn2c1`, for which the inhibition is 0.36%.

In the case of `Fc1cccc(COc2ccc(Nc3ncncc3C#Cc3ccccc3)cc2Cl)c1`, the inhibition was found to be 6.51%.

For the compound `NS(=O)(=O)c1cccc(N/C=C2\C(=O)Nc3ccccc32)c1`, the inhibition stood at 17.6%.

Turning to `COc1ccccc1-c1cc(/C=C2\C(=O)Nc3ncc(Br)cc32)cc(Br)c1O`, the inhibition is 0.08%.

Regarding `COC(=O)Nc1nc2cc(Oc3ccc(NC(=O)Nc4ccccc4)cc3)ccc2[nH]1`, the inhibition was 4.06%.

As for `O=C(O[C@H]1CN[C@H](C#Cc2cc3ncnc(Nc4ccc5c(cnn5Cc5ccccc5)c4)c3s2)C1)N1CCOCC1`, the inhibition was -0.14%.

As to `CCn1c(-c2nonc2N)nc2cncc(C(=O)NCCNC)c21`, the inhibition was 88.3%.

For the compound `Cc1cc(O)cc(C)c1/C=C/c1cncc(C(=O)OC(C)(C)C)c1`, the inhibition is 1.77%.

On to `N#Cc1cccc(Nc2ncc(-c3ccccc3)o2)c1`, for which the inhibition came to 3.79%.

On to `CNC(=O)c1sc(-n2cnc3cc(OC)c(OC)cc32)cc1OCc1ccccc1C(F)(F)F`, for which the inhibition came out at 2.58%.

In the case of `COc1ccc2ncn(-c3cc(O[C@H](C)c4ccccc4C(F)(F)F)c(C(N)=O)s3)c2c1`, the inhibition was determined as 3.85%.

With `COc1ccc(-c2nn3ncccc3c2-c2ccnc(Nc3ccc(F)c(F)c3)n2)cc1`, the inhibition worked out at 7.89%.

Turning to `Cc1cc(O)cc(C)c1/C=C/c1cncc(C(N)=O)c1`, the inhibition was -0.09%.

With `Fc1ccc(Nc2nccc(-c3c(-c4ccc(C(F)(F)F)cc4)nn4ncccc34)n2)cc1F`, the inhibition is -0.46%.

In the case of `c1ccc(-c2n[nH]cc2-c2ccnc(-c3ccc(OCCn4ccnc4)cc3)c2)nc1`, the inhibition came to 4.31%.

With `COc1cc(N2CCN(C(C)C)CC2)ccc1Nc1nc(Nc2cccc(F)c2C(=O)O)c2cc[nH]c2n1`, the inhibition is 16%.

For `CS(=O)(=O)Nc1ccc(-c2cc(-c3ccccc3)cc(C(N)=O)c2N)cc1`, the inhibition came out at 0.41%.

For the compound `Nc1ncnc2occ(-c3ccc(NC(=O)Nc4cc(C(F)(F)F)ccc4F)cc3)c12`, the inhibition is 46.6% and 34.2%.

As to `COc1cc2c(cc1Nc1nc(Nc3cccc(F)c3C(N)=O)c3cc[nH]c3n1)N(C(=O)CN1CCN(C(C)C)CC1)CC2`, the inhibition was found to be 20.1%.

Turning to `CCS(=O)(=O)c1ccc(OC)c(Nc2ncc(-c3cccc(C(C)=O)c3)o2)c1`, the inhibition came out at 5.75%.

Consider `CC(C)c1ccc(-c2cc(-c3c[nH]nc3-c3ccccn3)ccn2)cc1`, for which the inhibition is 1.19%.

Regarding `O=C(O[C@H]1CN[C@H](C#Cc2cc3ncnc(Nc4ccc5c(ccn5Cc5cc(F)ccc5F)c4)c3s2)C1)N1CCOCC1`, the inhibition was determined as 1.62%.

For `CN(c1ccc(NC(=O)NCCN2CCOCC2)cc1)c1ccnc(Nc2ccc(CS(C)(=O)=O)cc2)n1`, the inhibition stood at 3.56%.

For the compound `NS(=O)(=O)c1ccc(N/N=C2\C(=O)Nc3cccc(CCc4ccncc4)c32)cc1`, the inhibition came out at 1.84%.

As usually defined, the inhibition is the change of the read-out against control, counted positive when it falls.
